Measured values published in PubChem BioAssay (NCI).
Where “and” joins values, the source holds several entries; their conditions need not be identical. Equal entries are not always repeated. The panel holds about 83,000 compounds, 20% with a hit somewhere; the sample as a whole holds those more often.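 48-hour exposure, single concentration, 96-well plates; percent growth endpoint where 0 means no net growth. Active: below 10.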 Unmarked numbers belong to inactive results. Calls of active or inactive are those of the source.

Experiments:
Test in all cases: NCI-60 one-dose screen, 48 h (100 = growth as untreated, 0 = no growth, -100 = all killed)
Details in all cases: 10 µM unless noted
HCT-15 colon = tested on: HCT-15 colon
HT29 colon = tested on: HT29 colon
SNB-75 CNS = tested on: SNB-75 CNS
SNB-19 CNS = tested on: SNB-19 CNS
U251 CNS = tested on: U251 CNS
SK-MEL-5 melanoma = tested on: SK-MEL-5 melanoma
UACC-62 melanoma = tested on: UACC-62 melanoma
LOX IMVI melanoma = tested on: LOX IMVI melanoma
SK-MEL-28 melanoma = tested on: SK-MEL-28 melanoma
PC-3 prostate = tested on: PC-3 prostate

Row | SMILES | growth (HCT-15 colon) | growth (HT29 colon) | growth (SNB-75 CNS) | growth (SNB-19 CNS) | growth (U251 CNS) | growth (SK-MEL-5 melanoma) | growth (UACC-62 melanoma) | growth (LOX IMVI melanoma) | growth (SK-MEL-28 melanoma) | growth (PC-3 prostate) [%]
1 | C#CCCCNCCNc1ccnc2cc(Cl)ccc12 | 43.5% | 25.7% | 100% | 101% | 84.3% | 45.9% | 73.5% | 40.1% | 79% | –
2 | CCOc1ccccc1[C@H]1C(C(=O)c2ccc(Cl)cc2)C2(N[C@@H]1c1ccccc1)C(=O)Nc1ccc(Br)cc12 (stereo partly specified) | -5.64% (active) | -62.1% (active) | 44.4% | 17.1% | 0.419% (active) | -89.3% (active) | -46.8% (active) | -100% (active) | -23.4% (active) | –
3 | COc1ccc(-c2nc3ccc(-c4nnc(SCC(=O)Nc5ccc(/C(C)=N\O)cc5)o4)cc3[nH]2)cc1 | 93.4% | 86.3% | 11.8% | 57% | 18.6% | -75.7% (active) | 14% | 33.8% | -64.6% (active) | –
4 | COc1cc(CNC(=O)C[C@H](C)CCC=C(C)C)ccc1OCc1cn(-c2ccc(Br)cc2)nn1 | 82.4% | 94.4% | 47.3% | 57.7% | 63.4% | 55.7% | 65.1% | 74% | 96.5% | –
5 | COc1ccccc1NC(=O)N/N=C/c1c[nH]c2ccccc12 | 13.8% | 4.72% (active) | 20.8% | 40.6% | 20% | 4.48% (active) | 20.3% | -51.2% (active) | – | –
6 | COc1cc(NC(=O)CSc2nnc(-c3ccc(-c4nc5ccc(Cl)cc5[nH]4)cc3)o2)cc(OC)c1OC | 25.6% | – | 36.8% | 49.3% | 32.8% | 5.22% (active) | 28.4% | 32.2% | – | 52.3
7 | CC1=NN(C2=NC(=O)C(CC(=O)Nc3ccccc3C(F)(F)F)S2)C(c2ccc(N(C)C)cc2)C1 (stereo unspecified) | 17.1% | 40.8% | 54.9% | 54.5% | 49.3% | 43.4% | 41.4% | 46.3% | 42% | –
8 | N#Cc1ccc(C(=O)NNC(=O)CSc2nc3sc4c(c3c(=O)n2-c2ccc(Cl)cc2)CCCC4)cc1 | 51.2% | 56% | 86.7% | 51.5% | 15.9% | 38.5% | 4.59% (active) | 39.7% | 27.8% | –
9 | CC(=O)Nc1cccc(-n2c(COc3ccc(Br)cc3)nc3ccccc32)c1 | 88.7% and 107% | 123% and 115% | 89% and 94.7% | 96.9% and 98.7% | 94.9% and 113% | 90.3% and 103% | 71.9% and 91.9% | 91.8% and 104% | 101% and 106% | –
10 | Cc1ccc(C2CC(c3ccc(NC(=S)Nc4ccccc4)cc3)=NN2c2ccc(S(N)(=O)=O)cc2)cc1 (stereo unspecified) | 4.26% (active) | 1.32% (active) | 21.4% | 23.1% | 5.8% (active) | 27.9% | 17% | 14.9% | -57.7% (active) | –
11 | Cc1ccc(C(=O)Nc2cccc(C(=O)NC(=S)Nc3ccc(S(N)(=O)=O)cc3)c2)cc1 | 80.5% | 85.1% | 50.5% | 83.1% | 84.4% | 49.8% | 69.4% | 78.8% | 79.8% | –
12 | CC[C@]12C=CCN3CC[C@]4(C(=C(C(=O)OC)C1)Nc1cc(OC)c([C@@H]5[C@H]6O[C@H]6[C@@]6(CC)CC(C(=O)OC)=C7Nc8cc(O)ccc8[C@@]78CCN5[C@@H]68)cc14)[C@@H]32 | -77.2% (active) | -27.1% (active) | 27.3% | 21.6% | -38.2% (active) | -96.1% (active) | -71.9% (active) | -94.5% (active) | -21.8% (active) | –
13 | CS(=O)(=O)Nc1cccc(-n2c(COc3ccc(OC(F)(F)F)cc3)nc3ccccc32)c1 | 94.6% and 105% | 103% and 114% | 55.4% and 95.4% | 93.8% and 101% | 85% and 101% | 78.8% and 106% | 72.3% and 107% | 83.7% and 110% | 118% and 133% | –
14 | CNS(=O)(=O)N1CCc2c(Br)c3c(c(OC)c2C1CCc1ccccc1)OCO3 (stereo unspecified) | 2.11% (active) | -25.4% (active) | -38.4% (active) | 4.35% (active) | -63.6% (active) | -100% (active) | -78.7% (active) | -95.1% (active) | -77.9% (active) | –
15 | N#C/C(=C/c1ccc(Cl)cc1)c1nnc(NC(=O)c2ccc(-n3c(=O)[nH]c4ccccc4c3=O)cc2)s1 | 95.2% | 68.8% | 53.3% | 51.8% | 27.1% | 27.7% | 67.2% | 41.8% | 74.9% | –
16 | O=C1Nc2ccccc2/C1=C/C(=O)c1cc2ccccc2oc1=O | 30.3% | 110% | 126% | 101% | 107% | 99.9% | 88.9% | 91% | 36.7% | –
17 | Cc1cn(-c2cc(NC(=O)c3ccc(C)c(-n4cc(-c5cnc6cccnn56)nn4)c3)cc(C(F)(F)F)c2)cn1 | 84.8% | 7.41% (active) | 122% | 109% | 44.3% | 53.9% | 11.3% | 26.8% | 23.5% | –
18 | N#C/C(=C/c1ccc([N+](=O)[O-])cc1)c1nnc(NC(=O)c2ccc(-n3c(=O)[nH]c4ccccc4c3=O)cc2)s1 | 93.3% | 110% | 110% | 87.1% | 89.5% | 99% | 99.2% | 90.5% | 100% | –
19 | Nc1nnc(-c2cncc(Br)c2)c(-c2c[nH]c3ccc(Cl)cc23)n1 | 55.4% | 106% | 57.2% | 73.1% | 83.9% | 70.4% | 73.7% | 77.3% | 91.2% | –
20 | Cn1cc(-c2cc(N)n3nc(-c4c[nH]c5ccccc45)cc3n2)c2cc(Cl)ccc21 | -77.3% (active) | -51.4% (active) | -14.7% (active) | -91.1% (active) | -94.7% (active) | -97.6% (active) | -76.9% (active) | -82.5% (active) | -90.2% (active) | –
21 | CCC(=O)c1c2c(c3ccc4c5ccccc5ccc4n13)C(=O)c1ccccc1C2=O | 66.8% | 94.2% | 113% | 66.7% | 90.4% | -23.6% (active) | 54.9% | 50.1% | 76.4% | –
22 | COc1ccc(NC(=O)Cn2c(/C=C/c3ccc([N+](=O)[O-])cc3)nc3ccccc3c2=O)cc1 | 73.7% | 85.5% | -32.7% (active) | 32.2% | 32.2% | 52.6% | 73.2% | 61.5% | 80.8% | –
23 | CC(C)(C)C(=O)c1c2c(c3ccc4c5ccccc5ccc4n13)C(=O)c1ccccc1C2=O | 81.7% | 111% | 122% | 88.7% | 98.5% | 78.8% | 97.2% | 73.2% | 105% | –
24 | COc1ccc2c(c1)C(Sc1ccc(F)cc1)c1c(nc(N)c(C#N)c1N)O2 (stereo unspecified) | 80.6% | 94.3% | 66.5% | 79.7% | 82% | 91.2% | 74.1% | 60.9% | 112% | –
25 | CC(=O)c1ccc2c(N)c(C(=O)Nc3ccc(C(F)(F)F)cc3)sc2n1 | 40.7% | 82.2% | 84.7% | 67.9% | 72.6% | -5% (active) | 59.7% | 37.8% | 87.2% | –
26 | O=C1Nc2ccccc2/C1=C\c1ccc(OCC(=O)c2ccc(Br)cc2)cc1 | 45.4% | 82.7% | 79.6% | 79.6% | 71.5% | 28.9% | 52.6% | 28.9% | 80.2% | –
27 | CC[C@]12C=CCN3CC[C@@]4(c5ccc(OC)cc5N(C)[C@H]4[C@@](O)(C(=O)OC)[C@@H]1OC(=O)CCCC[P+](c1ccc(F)cc1)(c1ccc(F)cc1)c1ccc(F)cc1)[C@@H]32 | 102% | 15.9% | -5.3% (active) | 6.61% (active) | 13% | -59.7% (active) | -69.6% (active) | 25% | -54.9% (active) | –
